Compound activity from PubChem BioAssay.
CCHF vOTU inh: CCHFV vOTU protease inhibition; Pep-AMC fluorescence; inhibition, % at 11.5 µM; 0.55% of 370,000 active; in the data active = inhibition above about 30%
PfHsp40 rescue: rescue of PfHsp40-mediated yeast toxicity | S. cerevisiae expressing PfHsp40, growth rescue, ATP luminescence | growth rescue, % at 12.5 µM | 0.68% of 340,000 active | AID 504582; in the data active = growth rescue above about 28%, passing the limit was not always enough;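 note: yeast W303a lacking pdr1 and pdr3 grown in galactose medium; growth measured after three days at 30 °C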
ugtP null kill: compounds lethal to S. aureus RN4220 ugtP deletion mutant | OD600 growth, 16 h | growth inhibition, % (concentration not given with the values) | AID 1259309 | 0.54% of 330,000 active; in the data active = growth inhibition above about 68%
PrPC TRFRET: inhibitors of human cell surface prion protein PrPC; 0.43% of 370,000 active; TR-FRET read-out; P04156; inhibition, % at 13.8 µM; in the data active = inhibition above about 24%
PrP 5UTR inh: suppresses PrP 5' UTR mRNA reporter expression; 0.35% of 340,000 active; inhibition, % (test concentration not listed); cell-based PrP 5' UTR mRNA reporter, plate reader; in the data active = inhibition above about 52%
RN4220 kill: kills Staphylococcus aureus RN4220 | 0.33% of 330,000 active | S. aureus RN4220 growth, OD600, 16 h | inhibition, % (no concentration beside the values); in the data active = inhibition above about 85%
Hits are given with their value; . = inactive; / = not tested or not shown. Compounds with a hit are over-represented: about 2.1% of the library has one in this group of screens.

SMILES	CCHF vOTU inh	PfHsp40 rescue	ugtP null kill	PrPC TRFRET	PrP 5UTR inh	RN4220 kill
Cc1ccc(C)c(-c2nnc(NC(=O)c3ccc([N+](=O)[O-])o3)o2)c1	.	.	90	.	.	.
C(=NN=Cc1cccs1)c1cccs1	/	/	.	/	/	.
CCN1C(=O)C(=CN2CCN(C)CC2)SC1=S	/	/	.	/	/	.
CCOc1ccc(-c2cc(C)[n+](CCc3ccc(OC)c(OC)c3)c(-c3ccc(OCC)cc3)c2)cc1	.	.	100.4	.	/	100.2
COc1cccc(C=NNC(=O)c2cc(OCC(F)(F)F)ccc2OCC(F)(F)F)c1	/	/	.	/	/	.
Cc1ccc(-c2ccc(C3C4C=CCC[C@@]4(C)C(=O)N3Cc3ccccc3)c(F)c2)cc1 (stereo partly specified)	/	/	81	/	/	.
O=C1c2ccccc2NC(c2ccc(-c3cccc(F)c3)o2)N1O (stereo unspecified)	.	109	.	.	.	.
O=C(Nc1ccc2oc(-c3ccncc3)nc2c1)c1ccccc1	.	.	.	.	.	.
COc1cc(F)c(C2=CC(=O)CC(c3ccc(F)cc3)C2)cc1F (stereo unspecified)	/	/	.	/	/	.
CCC(C)=NNc1nc(-c2cc3cccc(OC)c3oc2=O)cs1	/	/	.	/	/	.
CC(C)(C)c1cnnn1-c1ccc(C(=O)CCl)cc1	.	.	98.1	.	.	96.1
Nc1nnc(SCC(=O)c2ccc([N+](=O)[O-])cc2)s1	.	.	.	.	.	95.3
COC(=O)/C(=C\c1ccc(O)cc1)c1nc2ccccc2[nH]1	.	.	.	.	.	.
CN(C)C=NNC(=O)C1Cc2c(ccc3ccccc23)O1 (stereo unspecified)	/	/	.	/	/	.
O=C(COC(=O)CSc1ccc([N+](=O)[O-])cc1)NC1CCCCCCC1	.	.	.	.	.	.
Cn1c(N)c(C(=O)COC(=O)C2CCCN2S(=O)(=O)c2ccc(Cl)cc2)c(=O)n(C)c1=O (stereo unspecified)	/	/	.	/	/	.
CC(C)(C)c1csc(NC(=O)c2ccncc2)n1	.	.	.	.	.	.
CCCc1cc(=O)oc2c(CNc3ccc(OCC)cc3)c(O)ccc12	.	48	.	.	.	.
CCN(C(=O)c1ccccc1F)c1nc(-c2ccc(OC)cc2)cs1	.	.	90	.	.	.
CCN(CC)c1ccc(/C=N/Nc2nc3ccccc3[nH]2)c(O)c1	.	158	/	.	.	/
COc1ccc2nc(NN=C(C)c3ccccn3)cc(C)c2c1	.	783.6	/	.	.	/
CCCCNC(=O)C[C@@H]1C[C@@]2(C(=O)OCC)CCCC=C2N(Cc2ccc(Cl)cc2Cl)C1=O	.	/	/	.	/	/
O=C1NN(c2ccc(F)c(Cl)c2)C(=O)/C1=C\c1cccc(OC(=O)c2cccs2)c1	.	85	.	.	.	.
CCCCCCCCCC(=O)NN=C(C)c1cccnc1	/	/	.	/	/	.
C=CCSc1nsc(NC(=O)Nc2ccc(F)cc2)n1	.	.	/	37	.	/
SMILES	CCHF vOTU inh	PfHsp40 rescue	ugtP null kill	PrPC TRFRET	PrP 5UTR inh	RN4220 kill
CCCCCCN1N=C(C)C(C(=O)c2ccc(Cl)cc2)C1=O (stereo unspecified)	.	519	.	.	.	.
CC(=O)c1cccc(-c2ccc3c(=O)[nH]c(Nc4ccccc4)cc3c2)c1	104.4	.	.	.	.	.
O=S(=O)(NCC1CCCO1)c1ccc(Cl)cc1 (stereo unspecified)	.	.	.	.	.	.
CN(C)S(=O)(=O)c1ccc(Cl)c(C(=O)Nc2nc3ccccc3[nH]2)c1	.	.	.	.	.	.
COc1ccc(OCCOc2ccc(S(=O)(=O)N3CCCC3)cc2[N+](=O)[O-])cc1	.	.	.	.	.	.
CCN(CC)N=Nc1[nH]nc2nc(C)cc(C)c12	.	45	.	.	.	.
CCOC(=O)c1cc2c(C(F)(F)F)cc(-c3ccccc3)nc2o1	.	.	.	.	.	.
NC(N)=NCCCC(NC(=O)OCc1ccccc1)C(=O)O (stereo unspecified)	/	/	.	/	/	.
Cc1cc(C(=O)COC(=O)c2cc(Cl)ccc2N)c(C)n1Cc1ccco1	.	.	99	.	.	.
CCN(CC)c1ccc(C=NNc2nc3ccccc3[nH]2)cc1	/	/	99	/	/	97
C(=N\Nc1nncc2ccccc12)/c1ccccn1	.	413	/	.	.	/
CCCOc1ccc(C(=O)NNC(=S)NC(=O)c2ccco2)cc1	.	108	90	.	.	87
O=C(CCC1CCCCC1)NCCN1C2=NCC(Cc3ccc(O)cc3)N2CC1Cc1ccc(O)cc1 (stereo unspecified)	/	/	.	/	/	.
CCC(C)(C)c1ccc(OCCCC[n+]2cccc(C)c2C)c(C(C)(C)CC)c1	.	45	100	.	.	101
O=C1Nc2ccccc2C1=Nc1sc2c(c1C(=O)Nc1ccccc1)CCCC2	/	/	.	/	/	.
CCN(CC(=O)Nc1ccccc1OC)C(=O)c1ccc2[nH]c3c(c2c1)CC(C)CC3 (stereo unspecified)	.	.	.	.	.	.
Cc1cc(CNC(=O)COC(=O)c2ccc(Cl)c(N)c2)cc(C)c1O	.	105	.	.	.	.
CC(=NOc1cccc(F)n1)c1ccc(Cl)cc1Cl	/	/	.	/	/	.
Cc1nn(-c2ccccc2)c2c1C1(C(=O)N(C(C)C)c3ccccc31)C(C#N)=C(N)O2 (stereo unspecified)	.	.	.	.	.	92
O=C(NOC(=O)c1ccccc1)c1ccccc1	.	239	.	.	.	.
CC(C)C1S/C(=N/N=C/c2ccco2)NC1=O (stereo unspecified)	.	58	/	.	.	/
CCCNC(=O)COC(=O)/C=C/c1cccc(F)c1	.	.	.	.	.	.
NC(=O)c1oc2ccccc2c1NC(=O)c1ccc([N+](=O)[O-])o1	.	.	100	.	.	100
COc1ccc(N=C2S/C(=C\c3ccc(Cl)c([N+](=O)[O-])c3)C(=O)N2CCN(C)C)cc1	.	.	/	.	/	/
c1ccc(-c2ccc(SCc3cccnc3)nn2)nc1	.	259.4	.	.	.	.
SMILES	CCHF vOTU inh	PfHsp40 rescue	ugtP null kill	PrPC TRFRET	PrP 5UTR inh	RN4220 kill
NC(=O)c1oc2ccccc2c1NC(=O)c1ccc(F)cc1	.	.	.	.	.	.
CNC(=O)c1nnsc1S(=O)c1ccc(Cl)cc1 (stereo unspecified)	.	78.7	100.3	.	.	99.3
O=C(O)CN1C(=O)/C(=C/c2ccc(N3CCCCC3)o2)SC1=S	.	.	.	.	.	.
CCOC(=O)CSC1=NC(=O)/C(=C\c2ccc(Cl)cc2)S1	.	40.1	.	.	.	.
O=[N+]([O-])c1ccc2c(c1)C(=NO)c1cc(Cl)c(Cl)cc1-2	.	.	/	.	.	/
O=C(Nc1ccc2c(c1)OCO2)c1ccc2sc([C@@H]3O[C@H](CO)[C@H](O)[C@H](O)[C@H]3O)nc2c1	.	/	/	.	/	/
Cc1ccc(Cl)cc1N1CCN(C(=O)c2ccc(CS(=O)Cc3ccc(Cl)cc3)o2)CC1 (stereo unspecified)	.	.	96.4	.	.	.
CCOC(=O)C1C2COc3cc(OC)ccc3C2N2C(=O)N(c3ccc(C)cc3)C(=O)[C@]12C (stereo partly specified)	/	/	.	/	/	.
COc1ccc(C2C=CCN(C(=O)C3CC3)C(C)C(=O)N2Cc2ccc(F)cc2)cc1 (stereo unspecified)	/	/	.	/	/	.
C=CCN1C=C2C(=O)C(C)(OC(=O)c3cnc4ccccc4n3)C(=O)C=C2C=C1C=CCOC (stereo unspecified)	/	/	.	/	/	.
Cc1cc(C)c2c(N=NN3CCCCC3)[nH]nc2n1	.	86	.	.	.	.
CCCCCCCc1ccc(-c2ccc(O)cc2)nc1	.	253.4	.	.	.	.
